In PubChem BioAssay (EPA / NIEHS) one finds outcome and AC50 data, which are given here for six compounds.

Read-out in assay [1]: Tissue Factor, F3 (gene 2152)
As to the kind of experiment: BSK_CASM3C_TissueFactor: BioMAP Diversity Plus: CASM3C Assay for Tissue Factor Biomarker Activity (AID 2283052).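 Also: cell surface tissue factor protein level read by ELISA.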 Conditions: primary human coronary artery smooth muscle cells; actives raise or lower the signal.

Read-out in assay [2]: Interferon-gamma inducible Protein 10 (IP10), CXCL10 (gene 3627)
The assay can be described thus: BSK_hDFCGF_IP10: BioMAP Diversity Plus: hDFCGF Assay for Interferon-gamma inducible Protein 10 (IP10) Biomarker Activity (AID 2283053). Particulars: primary human foreskin fibroblasts; actives raise or lower the signal. The essentials:
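Primary foreskin fibroblasts, human; 24 h compound exposure; IP-10 by ELISA; bidirectional fit vs DMSO.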

Read-out in assay [3]: Urokinase-type plasminogen activator receptor (uPAR), PLAUR (gene 5329)
The assay can be described thus: BSK_CASM3C_uPAR: BioMAP Diversity Plus: CASM3C Assay for Urokinase-type plasminogen activator receptor (uPAR) Biomarker Activity (AID 2283054).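 Also: cell-surface uPAR protein level quantified by ELISA.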 Conditions: primary human coronary artery smooth muscle cells; actives raise or lower the signal.

Read-out in assay [4]: Vascular cell adhesion molecule 1 (VCAM1), VCAM1 (gene 7412)
As to the kind of experiment: BSK_CASM3C_VCAM1: BioMAP Diversity Plus: CASM3C Assay for Vascular cell adhesion molecule 1 (VCAM1) Biomarker Activity (AID 2283055).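 Also: VCAM-1 protein level quantified by ELISA on the cells.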 Conditions: primary human coronary artery smooth muscle cells; actives raise or lower the signal.

Read-out in assay [5]: Collagen III, COL3A1 (gene 1281)
As to the kind of experiment: BSK_hDFCGF_CollagenIII: BioMAP Diversity Plus: hDFCGF Assay for Collagen III Biomarker Activity (AID 2283056). Particulars: primary human foreskin fibroblasts; actives raise or lower the signal. The essentials: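 ELISA read-out of collagen III from human skin fibroblast cultures sampled 24 h post-dosing. Values were derived by bidirectional fitting relative to the DMSO vehicle control.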

Read-out in assay [6]: Epidermal growth factor receptor (EGFR), EGFR (gene 1956)
The assay can be described thus: BSK_hDFCGF_EGFR: BioMAP Diversity Plus: hDFCGF Assay for Epidermal growth factor receptor (EGFR) Biomarker Activity (AID 2283057). Conditions: primary human foreskin fibroblasts; actives raise or lower the signal. The method in brief:
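hDFCGF system, primary human foreskin fibroblasts; compound 24 h; EGFR measured by ELISA; DMSO = negative control/baseline; bidirectional fitting.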

Read-out in assay [7]: Interleukin-8 (IL8), CXCL8 (gene 3576)
As to the kind of experiment: BSK_hDFCGF_IL8: BioMAP Diversity Plus: hDFCGF Assay for Interleukin-8 (IL8) Biomarker Activity (AID 2283058). Conditions: primary human foreskin fibroblasts; actives raise or lower the signal. The method in brief:
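Cells used are human skin primary fibroblasts. Chemical is added, cultures run 24 h, then IL-8 is quantified by ELISA, and gain or loss versus DMSO control is fitted in both directions.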

Read-out in assay [8]: Macrophage colony-stimulating factor (MCSF), CSF1 (gene 1435)
As to the kind of experiment: BSK_hDFCGF_MCSF: BioMAP Diversity Plus: hDFCGF Assay for Macrophage colony-stimulating factor (MCSF) Biomarker Activity (AID 2283060). Particulars: primary human foreskin fibroblasts; actives raise or lower the signal. The method in brief: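 Primary human foreskin fibroblasts dosed with chemical; 24 h later, M-CSF quantified by ELISA; curves fitted in both directions vs DMSO negative control.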

The nature of assay [9]: BSK_hDFCGF_SRB: Viability Assessment in the BioMAP Diversity Plus: hDFCGF Assay (AID 2283061).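 Also: cells exposed to compound for 24 h before the read.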 Particulars: primary human foreskin fibroblasts. The method in brief:
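Readout is SRB absorbance at 560 nm, reflecting total protein in parallel cultures of human foreskin fibroblasts harvested 24 h after chemical dosing. Activity was fitted bidirectionally relative to DMSO.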

Read-out in assay [10]: TIMP metallopeptidase inhibitor 1 (TIMP1), TIMP1 (gene 7076)
The assay can be described thus: BSK_hDFCGF_TIMP1: BioMAP Diversity Plus: hDFCGF Assay for TIMP metallopeptidase inhibitor 1 (TIMP1) Biomarker Activity (AID 2283062). Conditions: primary human foreskin fibroblasts; actives raise or lower the signal. The method in brief: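 Human skin fibroblasts (primary), hDFCGF system; compound exposure 24 h; TIMP-1 by ELISA; bidirectional fit vs DMSO negative control; overt cytotoxicity by SRB in parallel wells.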

Read-out in assay [11]: Monokine induced gamma interferon (MIG), CXCL9 (gene 4283)
As to the kind of experiment: BSK_hDFCGF_MIG: BioMAP Diversity Plus: hDFCGF Assay for Monokine induced gamma interferon (MIG) Biomarker Activity (AID 2283063). Conditions: primary human foreskin fibroblasts; actives raise or lower the signal. The method in brief:
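Chemicals were added to primary human foreskin fibroblast cultures, which were sampled 24 h later. MIG levels were then quantified by ELISA and responses fitted in both directions relative to DMSO.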

Read-out in assay [12]: Matrix Metallopeptidase 1 (MMP1), MMP1 (gene 4312)
As to the kind of experiment: BSK_hDFCGF_MMP1: BioMAP Diversity Plus: hDFCGF Assay for Matrix Metallopeptidase 1 (MMP1) Biomarker Activity (AID 2283064). Particulars: primary human foreskin fibroblasts; actives raise or lower the signal. The essentials: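 Primary human foreskin fibroblasts in the hDFCGF system were dosed with test chemical, and MMP1 was measured by ELISA 24 h later. Values come from bidirectional curve fitting against the DMSO baseline.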

Read-out in assay [13]: Plasminogen activator inhibitor-1 (PAI1), SERPINE1 (gene 5054)
As to the kind of experiment: BSK_hDFCGF_PAI1: BioMAP Diversity Plus: hDFCGF Assay for Plasminogen activator inhibitor-1 (PAI1) Biomarker Activity (AID 2283066). Conditions: primary human foreskin fibroblasts; actives raise or lower the signal. The method in brief: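 Primary dermal fibroblasts (human foreskin), hDFCGF system; compound 24 h; PAI-1 by ELISA; bidirectional fit vs DMSO control.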

Read-out in assay [14]: Intercellular Adhesion Molecule 1 (ICAM1), ICAM1 (gene 3383)
As to the kind of experiment: BSK_KF3CT_ICAM1: BioMAP Diversity Plus: KF3CT Assay for Intercellular Adhesion Molecule 1 (ICAM1) Biomarker Activity (AID 2283067). Particulars: primary human keratinocytes with fibroblasts; actives raise or lower the signal. The method in brief:
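ICAM-1 levels are measured by ELISA 24 h after dosing a primary human co-culture of keratinocytes and foreskin fibroblasts. Activity in either direction is fitted relative to DMSO vehicle.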

Assay [15] is described as follows: BSK_KF3CT_SRB: Viability Assessment in the BioMAP Diversity Plus: KF3CT Assay (AID 2283069).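 Also: total protein by sulforhodamine B staining as a cytotoxicity measure; read 24 h after compound addition.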 Conditions: primary human keratinocytes with fibroblasts. The method in brief:
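Human primary keratinocyte plus foreskin fibroblast co-culture exposed to chemicals for 24 h. Total protein measured by 0.1% sulforhodamine B staining after 10% TCA fixation, read at 560 nm; bidirectional fitting versus DMSO baseline.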

Read-out in assay [16]: Interleukin-1 alpha (IL1a), IL1A (gene 3552)
The assay can be described thus: BSK_KF3CT_IL1a: BioMAP Diversity Plus: KF3CT Assay for Interleukin-1 alpha (IL1a) Biomarker Activity (AID 2283070). Particulars: primary human keratinocytes with fibroblasts; actives raise or lower the signal. The method in brief:
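Human keratinocyte plus foreskin fibroblast primary co-culture, sampled 24 h after chemical dosing. IL-1a measured by ELISA; responses fitted bidirectionally against DMSO baseline (negative control), so gain or loss of signal both count.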

Read-out in assay [17]: TIMP metallopeptidase inhibitor 2 (TIMP2), TIMP2 (gene 7077)
The assay can be described thus: BSK_KF3CT_TIMP2: BioMAP Diversity Plus: KF3CT Assay for TIMP metallopeptidase inhibitor 2 (TIMP2) Biomarker Activity (AID 2283071). Conditions: primary human keratinocytes with fibroblasts; actives raise or lower the signal. The method in brief: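 Cells: human keratinocytes co-cultured with foreskin fibroblasts. Treat with chemical, 24 h. Measure TIMP-2 by ELISA; fit curves bidirectionally vs DMSO baseline.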

The source made the active and inactive calls. The calls were made as follows: active = hit-call score of the fitted dose curve at least 0.9, where 1 is the maximum; inactive = score below 0.9.

For the compound `CCCCOCCOCCO`, the outcome in assay [1], in assay [2], in [3], in assay [4], in assay [5] and in assay [6] was inactive. The result in assay [7], in assay [8], in assay [9], in assay [10], in [11] and in assay [12] was inactive. The outcome in [13], in assay [14], in assay [15], in assay [16] and in assay [17] was inactive.
One may read the AC50 as the midpoint of the concentration-response curve, whichever way the signal moves. For `O=C(c1ccc(OCCN2CCCCC2)cc1)c1c(-c2ccc(O)cc2)sc2cc(O)ccc12`, the outcome in [1] and in [4] was inactive. Besides, the AC50 was 32200 nM (active) in assay [2]; 33400 nM (active) in assay [3]; 14800 nM (active) in [5]; 9630 nM (active) in [6]; 33700 nM (active) in [7]; 24400 nM (active) in assay [9]. The half-maximal activity concentration (AC50) in assay [10] was 35800 nM (active); in assay [11], 32100 nM (active); in assay [12], 31700 nM (active); in assay [13] it was 15600 nM (active); in [14] it was 38000 nM (active); in assay [15], 29200 nM (active). In [17], the AC50 was 29300 nM (active).
`C=CC(=O)OCC(CO)(COC(=O)C=C)COC(=O)C=C`: the concentration at half-maximal activity (AC50) in assay [1] was 1250 nM (active); in assay [2], 16 nM (active); in assay [3] it was 501 nM (active); in assay [4], 206 nM (active); in assay [5] it was 16 nM (active); in assay [7], 3970 nM (active). The concentration at half-maximal activity (AC50) in [8] is 37.7 nM (active); in assay [9], 16.3 nM (active); in [10], 16 nM (active); in assay [11], 17.7 nM (active); in assay [12] it was 146 nM (active); in assay [13], 26.6 nM (active). Further, the half-maximal activity concentration (AC50) is 682 nM (active) in assay [14], 592 nM (active) in assay [15] and 529 nM (active) in [17]. Further, the result in [6] was inactive.
On to `CCC(=O)OCC=Cc1ccccc1`, for which the outcome in [1], in assay [2], in assay [3], in [4], in [5] and in assay [6] was inactive. For the same compound, the result in assay [7], in [8], in assay [9], in assay [10], in assay [11] and in assay [12] was inactive. The result in [13], in assay [14], in [15] and in assay [17] was inactive.
Regarding `C=C(C)C(N)=O`, the result in assay [1], in assay [2], in assay [3], in assay [4], in assay [5] and in [6] was inactive. Moreover, the outcome in assay [7], in [8], in assay [9], in assay [10], in assay [11] and in assay [12] was inactive. For the same compound, the outcome in assay [13], in [14], in assay [15] and in assay [17] was inactive.
Regarding `CC1(C)[C@H](C=C(Cl)Cl)[C@H]1C(=O)OCc1cccc(Oc2ccccc2)c1`, the result in assay [1], in assay [2], in [3], in assay [4], in [5] and in [6] was inactive. For the same compound, the result in assay [7], in assay [8], in assay [9], in [10], in assay [11] and in [12] was inactive. The result in assay [13], in assay [14], in assay [15] and in assay [17] was inactive.
